Non-standard residues stand in square brackets, D forms with d. Residues, ends and D or L forms follow the SMILES beside them. *: point of attachment. Nva = CCC[C@H](N)C(=O)O; Cbz = O=C(OCc1ccccc1)*

The assay in a line: High-throughput drug toxicity screening in the BPDCN cell line Gen2.2 (AID 1224824). The settings on record: Gen2.2 BPDCN cells; at 45.8 µM (top of the series) unless noted. From the text: Blastic plasmacytoid dendritic cell neoplasm (BPDCN) is a rare, aggressive and largely incurable hematologic malignancy originating from plasmacytoid dendritic cells (pDCs). Although an initial response to chemotherapy is common, BPDCN prognosis is extremely poor and most patients relapse with drug-resistant disease leading to a median overall survival of ~1 year after diagnosis. To explore novel potential therapeutic strategies in BPDCN, we performed a high-throughput drug toxicity screening in BPDCN cell liens, using of a library of 1,912 small molecules, enriched for compounds that are either approved or in early stages of development for cancer therapy.
A total of 500 exponentially growing Gen2.2 cells were seeded per well in 5 uL of media (RPMI + Glutamine, without phenol red plus10% FBS and 1X Pen/Strep) into 1536-well solid white high base tissue culture treated Greiner One Bio Plates (789173-F), using a multidrop combi dispenser and a small sterile cassette. Compounds and controls totaling 23nL per well (negative control DMSO and positive control 9.2 uM Bortezomib-final) were immediately added to the plates using a 1536 head pin tool from Kalypsys. The plates were then covered with stainless steel gasket lids from Kalypsys and incubated for 48 hours at 37C under 95% relative humidity with 5% CO2. After 48 hours, the plates were removed and allowed to reach room temperature before 3 uL of Cell Titer Glo reagent (Promega) were added using an Aurora Flying Reagent Dispenser Bioraptor. The plates were then spun at 1000 rpms to remove bubbles and incubated for 15 minutes at room temperature before reading on a ViewLux using a luminescent filter with a 10 second exposure. The relative luciferase units were used to calculated percent activity using DMSO as 100% and Bortezomib as 0%.
For the molecule `CNC(=O)Nc1ccc(-c2nc(N3CC4CCC(C3)O4)c3cnn(C4CCC5(CC4)OCCO5)c3n2)cc1`, the cell viability, % of control (lower = more cytotoxic) was 17.6%.

On to `CCC[C@@H](C=O)NC(=O)[C@H](CC(C)C)NC(=O)[C@H](CC(C)C)NC(=O)OCc1ccccc1` (Cbz-Leu-Leu-[Nva]-aldehyde), for which the cell viability, % of control (lower = more cytotoxic) came out at 10.9%. The result for `c1cc(N[C@@H]2CCNC2)nc(-c2cnc3ccc(-c4cn[nH]c4)cn23)c1` reads 3.68%; that for `COC(=O)C=CC(=O)OC`, 35.4%; that for `O=C(Nc1ccc(Oc2ccnc3[nH]ccc23)c(F)c1)c1cccn(-c2ccc(F)cc2)c1=O`, 83%. For `Oc1cc(-c2nc(-c3ccccc3)[nH]c2-c2ccncc2)ccc1Cl` the value was 3.91%; for `COc1cccc2c1C(=O)c1c(O)c3c(c(O)c1C2=O)C[C@@](O)(C(=O)CO)C[C@@H]3O[C@H]1C[C@H](N)[C@@H](O)[C@H](C)O1`, 8.09%; for `C[C@H](CCC(=O)O)[C@H]1CCC2C3C[C@H](O)[C@@H]4C[C@H](O)CC[C@]4(C)C3CC[C@@]21C` (stereo not given in full), 130%. The result for `Cc1cnc(Nc2ccc(N3CCN(C)CC3)cc2)nc1Nc1cccc(S(=O)(=O)NC(C)(C)C)c1` reads 2.75%. Take `CCNC(=O)Nc1ccc(-c2nc3c(c(N4CCOC[C@H]4C)n2)CCN(C2COC2)C3)cc1`: the cell viability, % of control (lower = more cytotoxic) was 5.52%. As for `C[C@@H]1C(=O)O[C@H]2CC34[C@H]5C[C@@H](C(C)(C)C)C36[C@H](OC(=O)[C@@H]6O)O[C@@]4(C(=O)O5)[C@]21O` (stereo not given in full), the cell viability, % of control (lower = more cytotoxic) was 129%. For `COc1cc(C)c(C=CC(C)=CC=CC(C)=CC(=O)O)c(C)c1C` the value was 336%; for `Cc1cc(O)c2c(c1)C(=O)c1cccc(O)c1C2=O`, 99.4%; for `OC[C@@H](O)[C@@H](O)[C@H](O)[C@@H](O)CO`, 201%. The result for `COC(=O)[C@@H]1CC2=CC(=O)CC[C@]2(C)[C@@]23O[C@@H]2C[C@@]2(C)[C@H](CC[C@@]24CCC(=O)O4)[C@@H]13` reads 132%.

As to `COc1cc(C(=O)NC2CCN(C)CC2)ccc1Nc1ncc2c(n1)N(C1CCCC1)CCC(=O)N2C(C)C`, the cell viability, % of control (lower = more cytotoxic) is 6.24%. For `NC(=O)Nc1sc(-c2ccc(F)cc2)cc1C(N)=O`, the cell viability, % of control (lower = more cytotoxic) was determined as 3.62%. For `CCC(C(=O)O)C1CCC(C)C(C(C)C(O)C(C)C(=O)C(CC)C2OC3(C=CC(O)[C@@]4(CC[C@](C)(C5CC[C@@](O)(CC)C(C)O5)O4)O3)C(C)CC2C)O1` (stereo not given in full) the value was 16%; for `C[N+](C)([O-])CCNc1ccc(NCC[N+](C)(C)[O-])c2c1C(=O)c1c(O)ccc(O)c1C2=O`, 105%; for `Nc1ncn([C@@H]2O[C@H](CO)[C@@H](O)[C@@H]2O)c(=O)n1`, 15.6%.

With `C#C[C@]1(O)CC[C@@H]2[C@@H]3CCC4=CC(=O)CC[C@@H]4[C@H]3CC[C@@]21CC`, the cell viability, % of control (lower = more cytotoxic) was 146%. For `Oc1ccc([C@@H]2Oc3ccc(O)cc3[C@@H]3CCC[C@@H]32)cc1` the value was 90.8%; for `COc1ccc(S(=O)(=O)Nc2cccnc2Nc2ccc(O)cc2)cc1`, 4.34%.

`C=CC(=O)Nc1cc(NC(=O)c2ccc(C)c(NC(=O)c3ccno3)c2)cc(C(F)(F)F)c1`: the cell viability, % of control (lower = more cytotoxic) worked out at 4.74%. The result for `N#Cc1ccc(COC[C@H]2O[C@@H](n3c(NCc4ccc(Cl)c(Cl)c4)nc4c(N)ncnc43)[C@@H](O)[C@@H]2O)cc1` reads 10.7%; that for `CCCCCCCCCCCCc1ccc(S(=O)(=O)Nc2nncs2)cc1`, 86%; that for `Cn1cc(-c2ccc3ncc(Cc4ccc5ncccc5c4)n3n2)cn1`, 45.5%. For `CCc1cnn2c(NCc3ccc[n+]([O-])c3)cc(N3CCCC[C@@H]3CCO)nc12` the value was 4.38%; for `N=c1ccn2c(n1)O[C@H]1[C@@H](O)[C@@H](CO)O[C@H]12`, 70.9%; for `O=C(O)c1ccc(Nc2ncc3c(n2)-c2ccc(Cl)cc2C(c2c(F)cccc2F)=NC3)cc1`, 41.7%.

For `O=C(CN1C(=O)C2(CCCC2)NC[C@H]1c1cc(F)cc(F)c1)Nc1ccc2c(c1)C[C@@]1(C2)C(=O)Nc2ncccc21`, the cell viability, % of control (lower = more cytotoxic) was 124%. For `CS(=O)(=O)N1CCc2c(-c3cnc(N)nc3)nc(N3CCOCC3)nc21` the value was 10.4%; for `CC(C)c1cc(C(C)C)c(CC(=O)NS(=O)(=O)Oc2c(C(C)C)cccc2C(C)C)c(C(C)C)c1`, 94.3%. For `CC(C)(C)[N+]([O-])=Cc1ccc(S(=O)(=O)O)cc1S(=O)(=O)O` the value was 133%; for `CCc1nc(-c2cccc(C)c2)c(-c2ccnc(NC(=O)c3ccccc3)c2)s1`, 229%; for `COc1cc(C=CC(=O)CC(=O)C=Cc2ccc(O)c(OC)c2)ccc1O`, 5.74% [at 92.2 µM]. Regarding `N#CC(=C(N)Sc1ccc(N)cc1)c1ccccc1C(F)(F)F`, the cell viability, % of control (lower = more cytotoxic) is 7.44%. For `NC(=NCCCCCCN=C(N)N=C(N)Nc1ccc(Cl)cc1)N=C(N)Nc1ccc(Cl)cc1` the value was 6.22%; for `CN1C(C(=O)Nc2ccccn2)=C(O)c2sc(Cl)cc2S1(=O)=O`, 59.6%.

Turning to `C=CCNc1c(O)cc2c(O)c1C[C@@H](C)C[C@H](OC)[C@@H](O)[C@@H](C)C=C(C)[C@H](OC(N)=O)[C@@H](OC)C=CC=C(C)C(=O)N2`, the cell viability, % of control (lower = more cytotoxic) came to 5.31%.

Values taken from PubChem BioAssay (NCATS).
